Measured values: PubChem BioAssay AID504832 (National Center for Advancing Translational Sciences (NCATS), 2011)
Screen size: about 310,000 compounds; about 18,000 (5.8%) were called active. Not shown: some 22% with an inconclusive outcome. Shown is part of a subset that was picked to be rich in actives. A call without a number means that no potency is given here. Values without a mark were called inactive. Calls come from the whole dose curve; as a rule, active = well fitted inhibition curve with a large enough effect; inconclusive = small, poorly fitted or top-dose-only effect, or another doubt; inactive = no such curve, though single readings can be large or run the other way.

Test: Primary qHTS for delayed death inhibitors of the malarial parasite plastid, 48 hour incubation
Conditions: P. falciparum luciferase growth in erythrocytes; series mostly up to 28.7 µM
Source text: The goal of this screen is to discover new antimalarial compounds that act by inhibiting the development of the apicoplast in the malarial parasite Plasmodium falciparum. The biochemical processes that make this organelle essential for erythrocytic stage parasites are not well understood. However, antibiotics such as azithromycin and tetracycline, which target the apicoplast translational machinery, have a potent antimalarial effect.
We have developed a cell-based assay that measures parasite growth based on the expression of an integrated copy of a firefly luciferase reporter. To detect small molecules that cause this "delayed death" phenotype, erythrocytes infected with the luciferase-expressing parasites were incubated with compounds for either one or two generations, corresponding to 48 and 96 hours, respectively. Compounds that inhibit parasite growth in the second generation, but not the first, should be enriched in antimalarials that target the apicoplast. Growth inhibition is detected by a decrease in luciferase activity.
Assay Provider: David Fidock and Eric Ekland, Columbia University
Keywords: NIH Roadmap, MLPCN, MLI, MLSMR, qHTS, NCGC, qHTS, malaria, luciferase, viability
Four microliters of culture medium (RPMI 1640 with 0.5% w/v Albumax (GIBCO), 24 mM sodium bicarbonate and 10 ug/mL gentamycin) were dispensed by a Multi-drop Combi into white solid 1536-well plates (Grenier) and 23 nL compound was added by a pin tool. Four microliters of infected erythrocytes (2% hematocrit, 0.1% parasitemia final concentration) in culture medium were dispensed and the plates incubated for 48 hours at 37 C in 5% CO2. Two microliters of luciferase detection reagent was added and luminescence was detected by a ViewLux (PerkinElmer) reader.
Potency is the fitted concentration of half-maximal effect.

Row | SMILES | Potency | activity change, negative = inhibition
1 | COc1ccc(N2C(=O)C(O)C2c2ccc(C)cc2)cc1 (stereo not given) | inactive | –
2 | COc1ccc(S(=O)(=O)n2cnc3ccccc32)c(C)c1 | inactive | –
3 | CC(=O)c1ccc(NC(=O)C2CCCN2S(=O)(=O)c2cccs2)cc1 (stereo not given) | inactive | –
4 | COc1ccccc1C(=O)NC(=S)Nc1ccccc1N1CCCCC1 | inactive | –
5 | CN1CCN(CCCCOc2cccc3ccccc23)CC1 | inactive | –
6 | CCCCc1nc(NCc2ccccc2)c(C#N)c2c1CCCC2 | 6.57 µM (active) | –
7 | CCOc1ncccc1C(=O)OCC(=O)NC1CC1 | inactive | –
8 | CC(C)(C)C1CCC(C(=O)NCC(c2cccs2)N2CCOCC2)CC1 (stereo not given) | inactive | –
9 | CN(CCc1cnn(C)c1)Cc1cn(C)nc1-c1ccccc1F | inactive | –
10 | CCOc1cc(C2C(C(=O)c3ccco3)=C(O)C(=O)N2Cc2ccccc2)ccc1O (stereo not given) | inactive | –
11 | CC(C)n1cnc2c(Nc3cccc(Cl)c3)nc(N(CCO)CCCO)nc21 | 7.38 µM (active) | –
12 | COc1cc(C2C(C(=O)c3ccco3)=C(O)C(=O)N2c2cc(C)on2)ccc1OCc1ccccc1 (stereo not given) | inactive | –
13 | COC(=O)CNC(=O)c1cc(-c2ccncc2)nc2ccccc12 | inactive | –
14 | Cc1onc(-c2ccccc2)c1C(=O)N=C(N)c1ccc(Cl)cc1 | inactive | –
15 | COc1ccc(S(=O)(=O)N2CCCC(C(=O)N3CCN(C)CC3)C2)cc1C (stereo not given) | inactive | –
16 | CCOC(=O)Cc1csc(NC(=O)CSc2nc(C)cc(=O)[nH]2)n1 | inactive | –
17 | COc1cc(CNc2ncn[nH]2)ccc1OCc1ccccc1C | inactive | –
18 | CCN(CC(=O)Nc1cc(Cl)ccc1C)C(=O)CN1C(=O)NC2(CCCC2)C1=O | inactive | –
19 | Cc1c(S(=O)(=O)NC(C)c2ccccc2)c(=O)n(C)c(=O)n1C (stereo not given) | inactive | –
20 | CCOC(=O)c1cccc(NC(=O)CN(c2ccc(C)cc2)S(=O)(=O)c2c(C)noc2C)c1 | 8.28 µM (active) | –
21 | CCC1C(C#N)=C(SC)NC2=C1C(=O)CC(C)(C)C2 (stereo not given) | inactive | –
22 | COc1ccc(C(=O)Cc2cnn(-c3ccccc3)c2)c(O)c1 | inactive | –
23 | CC(=O)Nc1ccc(SC[C@H](Cc2ccccc2)N2CC[C@@H](C)CCC2=O)cc1 | 6.57 µM (active) | –
24 | O=C(Cc1ccccc1F)NC1CCSc2ccccc21 (stereo not given) | inactive | –
25 | CC(=O)N1CCCc2cc(S(=O)(=O)N3CCCC(C(=O)N4CCN(c5cccc(Cl)c5)CC4)C3)ccc21 (stereo not given) | 4.15 µM (active) | –

Row | SMILES | Potency | activity change, negative = inhibition
26 | N#CCSc1nn(-c2ccc(F)cc2)c(=S)s1 | 5.86 µM (active) | –
27 | COC(=O)Cc1ccc(OCC(=O)NC2CCCC2)cc1 | inactive | –
28 | Cc1[nH]c2ccccc2c1C(=O)CN1CC(C)CC(C)C1 (stereo not given) | inactive | –
29 | CC(NC(=O)c1ccccc1F)c1cccc2ccccc12 (stereo not given) | inactive | –
30 | CC(C)(C)NC(=O)C(c1ccc(Cl)cc1)N(CCO)C(=O)c1snc(C(N)=O)c1N (stereo not given) | 6.57 µM (active) | –
31 | CCCc1ccc(OCCNC(=O)c2ccccc2Br)cc1 | inactive | –
32 | Cc1cc(C)c(NC(=O)CN2CCCCCC2)c(C)c1 | inactive | –
33 | CC(C)(C)n1nnnc1C(c1ccccc1F)N1CCN(C(=O)c2ccco2)CC1 (stereo not given) | inactive | –
34 | CCc1ccc(N(C(=O)c2csnn2)C(C(=O)NC2CCCCC2)c2ccncc2)cc1 (stereo not given) | inactive | –
35 | CN1CCN(/N=C/c2c[nH]c3ccccc23)CC1 | inactive | –
36 | COc1ccc(Cc2nnc(NC(=O)c3cc(OC)c(OC)c(OC)c3)s2)cc1OC | inactive | –
37 | O=C(NCCc1nnc2ccc(SCC(=O)N3CCOCC3)nn12)c1ccccc1 | inactive | –
38 | CC(C)CNC(=O)c1cc(-c2ccc(Br)cc2)on1 | inactive | –
39 | CCOC(CNC(=O)C1CCN(S(=O)(=O)c2ccc3nc4c(c(C(=O)O)c3c2)CC(C)CC4)CC1)OCC (stereo not given) | inactive | –
40 | Cc1nc(CN(C)C(=O)CC2C(=O)NCCN2Cc2ccc(F)cc2)cs1 (stereo not given) | inactive | –
41 | CC(Oc1ccc(Br)cc1)C(=O)NCC(c1ccco1)N1CCCCC1 (stereo not given) | 11.7 µM (active) | –
42 | COc1ccc(C(=O)Nc2ccccc2C(=O)NCc2ccco2)cc1 | inactive | –
43 | Cn1c(=O)c2c(ncn2CC(=O)N2CCN(c3ccccc3)CC2)n(C)c1=O | inactive | –
44 | CSC(=S)N/N=C/c1c[nH]c2ccccc12 | inactive | –
45 | O=C(NCC(c1cccs1)N1CCOCC1)c1cc(Cl)ccc1[N+](=O)[O-] (stereo not given) | inactive | –
46 | COc1ccc(CCNC(=O)Cc2ccc(C)cc2)cc1OC | inactive | –
47 | Cc1nn(C)cc1CNC(=O)Nc1ccc(Cl)cc1 | inactive | –
48 | CCOc1ccc(CN2CCN(CCCc3ccccc3)C(CCO)C2)cc1 (stereo not given) | inactive | –
49 | CCc1ccccc1OCC(=O)Nc1ccc(C)c(S(=O)(=O)N2CCCCCC2)c1 | 10.4 µM (active) | –
50 | O=C(Nc1cccc(C(F)(F)F)c1)c1ccc(N2CCNCC2)c([N+](=O)[O-])c1 | 2.62 µM (active) | –

Row | SMILES | Potency | activity change, negative = inhibition
51 | COCCNC(=O)c1ccc(S(=O)(=O)c2ccc(Cl)cc2)c(NC(C)=O)c1 | – | 0.449% [at 0.00184 µM]
52 | CC(C)(C)c1ccc(/C=C2\Oc3c(ccc(O)c3CN3CCN(CCO)CC3)C2=O)cc1 | 10.4 µM (active) | –
53 | CC(=O)c1ccc(Cc2ncc(C(F)(F)F)cc2Cl)s1 | 13.1 µM (active) | –
54 | COCCNc1cc(NCCOC)c([N+](=O)[O-])cc1[N+](=O)[O-] | inactive | –
55 | CCC(Oc1ccccc1C)C(=O)Nc1ccc(S(=O)(=O)Nc2cc(C)on2)cc1 (stereo not given) | inactive | –
56 | Nc1nc(Nc2ccccc2)nc(NCCO)c1[N+](=O)[O-] | inactive | –
57 | Cc1ccnc(N2CCN(C(=O)CSc3nc4ccccc4nc3N3CCCCC3)CC2)c1 | 13.1 µM (active) | –
58 | COc1ccc(C(=O)Nc2ccc3nc(N4CCCCC4)cc(C)c3c2)cc1OC | 3.7 µM (active) | –
59 | Cc1ccc(C(=O)NCC(=O)NCc2cc(=O)n(C)c(=O)n2C)cc1 | inactive | –
60 | CC(=O)N1CCc2c(sc(NC(=O)CCS(=O)(=O)c3ccc(C)cc3)c2C(N)=O)C1 | inactive | –
61 | COc1ccc(NC(=O)CSc2ccc(-c3ccco3)nn2)c(OC)c1 | inactive | –
62 | CCOc1ccc(S(=O)(=O)N(CC(=O)NCC(F)(F)F)Cc2ccco2)cc1 | inactive | –
63 | COc1ccc(S(=O)(=O)NCc2ccc(C(=O)N3CCC4(CC3)OCCO4)cc2)cc1 | inactive | –
64 | CC(CN1CCOCC1)OC(=O)c1ccc(C(C)(C)C)cc1 (stereo not given) | inactive | –
65 | COc1cccc(N2CC(NC(=O)c3ccc4ccccc4c3)CC2=O)c1 (stereo not given) | inactive | –
66 | O=C(OCC(=O)N1CCc2ccccc21)c1ccc([N+](=O)[O-])cc1 | inactive | –
67 | CC(C)c1ccc(NC(=O)[C@@H](NC(=O)N2CC(=O)Nc3ccccc32)C(C)C)cc1 | inactive | –
68 | CCOC(=O)Cc1csc(NC(=O)C(C)(C)C)n1 | inactive | –
69 | Cn1c(N)cc(-c2ccc(F)cc2)c(C#N)c1=O | inactive | –
70 | O=C(COC(=O)c1ncc(Cl)c(Cl)c1Cl)NNC(=O)c1ccccc1 | inactive | –
71 | O=C(NCCc1ccco1)C(=O)NCCC1CCCCN1S(=O)(=O)c1ccccc1 (stereo not given) | inactive | –
72 | Cc1ccc2c(c1)C1CN(C)CCC1N2S(=O)(=O)c1ccc(Oc2ccc([N+](=O)[O-])cc2)cc1 (stereo not given) | 8.28 µM (active) | –
73 | O=C(NCc1ccc(Cl)c(Cl)c1)c1cccnc1 | inactive | –
74 | O=C(OCC(=O)c1c[nH]c2ccccc12)c1cccc(O)c1 | inactive | –
75 | COc1ccc(C2NC(=O)N(C)C(C)=C2[N+](=O)[O-])cc1 (stereo not given) | inactive | –

Row | SMILES | Potency | activity change, negative = inhibition
76 | COc1ccccc1N(C)S(=O)(=O)c1ccc(Cl)c(C(=O)N2CCC(C(N)=O)CC2)c1 | inactive | –
77 | COc1cc(Cl)ccc1OCc1cc(C(=O)N(C)CCc2c(C)n[nH]c2C)no1 | inactive | –
78 | COc1cccc(N2CC(C(=O)NCc3n[nH]c(=O)c4ccccc34)CC2=O)c1 (stereo not given) | inactive | –
79 | COCC(=O)N1CCc2ccc(NC(=O)c3ccccc3Cl)cc2C1 | inactive | –
80 | CCOc1cc(/C=N/NC(=O)CN2CCCCC2)ccc1O | inactive | –
81 | COc1ccc(S(=O)(=O)N2CCN(CC(=O)NCC3(N4CCOCC4)CCCCC3)CC2)cc1 | 9.28 µM (active) | –
82 | O=C(NCCCn1ccnc1)c1cc(Br)c(Br)s1 | inactive | –
83 | N=c1n(CCc2ccccc2)c2ccccc2n1Cc1ccccc1F | 9.28 µM (active) | –
84 | COc1ccc(C2=NS(=O)(=O)N(C)C(C(=O)N3CCCCC3)=C2)cc1 | inactive | –
85 | Cc1ccc(NC(=O)C/C(N)=N/O)cc1Cl | inactive | –
86 | CCN(CC)CCOc1ccc2c(c1)C(=NNC(=O)c1ccccn1)c1cc(OCCN(CC)CC)ccc1-2 | 0.37 µM (active) | –
87 | COc1ccc(C/C(C)=N/NC(=O)c2ccncc2)cc1 | inactive | –
88 | CC(C)CC(=O)Nc1nnc(S(=O)(=O)N(C)c2ccc(Cl)cc2)s1 | inactive | –
89 | CCn1c(=N)c(S(=O)(=O)c2ccc(F)cc2)cc2c(=O)n3ccccc3nc21 | inactive | –
90 | CCC(C)c1ccccc1N1CC(C(=O)N2CCN(S(=O)(=O)c3ccc(F)cc3)CC2)CC1=O (stereo not given) | 10.4 µM (active) | –
91 | CC(Oc1cc2oc(=O)c3c(c2cc1Cl)CCCC3)C(=O)NCc1ccncc1 (stereo not given) | inactive | –
92 | CCN(Cc1ccccc1)S(=O)(=O)c1cc2c3c(c1)CCN3C(=O)CC2 | inactive | –
93 | O=C(CN(Cc1ccccc1)C(=O)CCC(=O)Nc1ccccn1)NCCc1ccccc1 | inactive | –
94 | O=C(NC1CCCCC1)c1ccc2c(=O)n(CC3CCCO3)c(=O)[nH]c2c1 (stereo not given) | inactive | –
95 | Cc1onc(-c2c(F)cccc2Cl)c1C(=O)N(C)CC(=O)Nc1cccc(F)c1 | inactive | –
96 | c1ccc2c(c1)CCc1snnc1-2 | inactive | –
97 | CCOc1ccc(NC(=O)C(C)N2C(=O)c3ccccc3C2=O)cc1 (stereo not given) | inactive | –
98 | COc1ccc(C2=NN(C(=O)CCC(=O)O)C(c3cccs3)C2)cc1OC (stereo not given) | inactive | –
99 | C=CCn1c(-c2ccccc2OCC)n[nH]c1=S | inactive | –
100 | O=C(NCCC1CCCCN1S(=O)(=O)c1cccs1)C(=O)Nc1ccc(F)cc1F (stereo not given) | inactive | –
